# In ChEMBL document CHEMBL3988442, “University of Dundee, Small-Polar-MMV Screening Library” (2021):
# Molecular target: AMP-activated protein kinase, AMPK (Homo sapiens) (UniProt P54646+O43741+P54619+Q9UGJ0+Q9Y478+Q13131+Q9UGI9)
# Assay: AMP-dependent Kinase enzyme assay. An in vitro enzyme assay that detects ADP turnover that is directly proportional to AMPK activity. This uses naive AMPK that is activated during the assay with MK-8722
# Type: functional
# Parameters: scale not given: direction of the effect not stated beside the values
# Conditions: 30 µM
row,Compound,Percent Effect [%]
1,CN(CC(=O)NC(C)(C)C)Cc1cccc2c1OCCO2,-9.42
2,Cc1noc(C)c1CNC(=O)NCCC(=O)N1CCCc2ccccc21,-2.4
3,CN(C(=O)c1cccc(C#N)c1)c1nnc(C2CCOC2)s1 (stereo not given),5.31
4,CCn1nc(C)cc1C(=O)OCC1CC(=O)N(Cc2ccccc2)C1 (stereo not given),38.6
5,OC(CNCCc1nnc2ccccn12)c1ccc2c(c1)OCO2 (stereo not given),17.2
6,CSc1ccc(NC(=O)Cn2cc(NC(C)=O)cn2)cc1,-11.9
7,CC(C)C(C(=O)O)c1cccc(Cl)c1 (stereo not given),-3.52
8,O=C(c1cnc2ccccn12)N1CCCC(c2ccn[nH]2)C1 (stereo not given),7.56
9,CN(Cc1ccoc1)C(=O)C1CCN(C(=O)C2CCCC2)CC1,-3.16
10,CC(C)Cc1noc(CN(C)C2CCS(=O)(=O)C2)n1 (stereo not given),-4.29
11,COc1cccc2ccc(N3CCC(O)(C(=O)O)CC3)nc12,1.15
12,CC(C)c1cc(NC(CCO)c2ccccc2)n2nccc2n1 (stereo not given),13.4
13,Cc1ccc(Oc2cc(CN)ccn2)cc1C,-98.1
14,Cn1cc(CN2CCCC(O)C2)c(-c2ccccc2F)n1 (stereo not given),5.23
15,CCC(=O)Nc1cccc(OCC(=O)N(C)CCCC2CCCO2)c1 (stereo not given),11.8
16,CC(O)C(=O)N1CCC(c2[nH]ncc2-c2ccccc2)CC1 (stereo not given),-11.2
17,N#Cc1c(N)nc2c(c1-c1c[nH]nc1C1CCCCC1)CC(N)CC2 (stereo not given),23.9
18,Cn1nnnc1SCC1(O)CCCCC1,32.1
19,NC(=O)C1CCCN(Cc2ccc(C(=O)Nc3cnns3)cc2)C1 (stereo not given),5.32
20,COCc1nn(Cc2ccc(Br)s2)c(=O)o1,13.5

row,Compound,Percent Effect [%]
1,O=C(Cc1ccccc1O)NC1CCCN(c2ccccc2F)C1=O (stereo not given),8.51
2,Cc1nc(C(NC(=O)CN(C)C(C)C)c2ccccc2F)no1 (stereo not given),-4.35
3,CNS(=O)(=O)CC(=O)N1CCC(c2cc3ccccc3[nH]2)CC1,16.4
4,COC[C@]1(O)CCN(c2cc(OC)ncn2)CC1(C)C,20.7
5,O=C(NCCc1cc(N2CCOCC2)nc(NC2CC2)n1)C1CCCO1 (stereo not given),-0.703
6,COc1ccc(C)cc1CN(C)CC(N)=O,-2.2
7,COCCOc1cccc(CNCc2ccc(-n3cncn3)nc2)c1,3.28
8,CC(OCC1CC1)C(=O)Nc1nccn1Cc1ccccc1 (stereo not given),5.4
9,COc1ccccc1OC(C)CNC(=O)c1cnc[nH]1 (stereo not given),0.827
10,CC(C(=O)Nc1cccc(F)c1)N(C)CCN1CCOCC1 (stereo not given),0.543
11,CSc1nccc(N2CCC(NCc3ccc4c(c3)OCO4)CC2)n1,15
12,O=C(O)c1ccc(C2CCCN(C(=O)c3ccc[nH]3)C2)cc1 (stereo not given),3.76
13,O=C(Cn1ccc(=O)[nH]c1=O)NCc1cccnc1OCC(F)(F)F,-4.52
14,CCc1cnc(N)nc1NCCC(=O)NC1CCCCC1,-4.74
15,COCc1nc2cc3c(cc2c(=O)o1)OCCCO3,-7.41
16,CCCN(CC(=O)N(C)C)C(=O)c1ccc(-c2nc(C)cs2)cc1,4.25
17,Cc1nc2c(c(NCCc3nccs3)n1)CCN(CC1CC1)CC2,6.45
18,Cn1ccnc1C1(O)CCN(C(=O)Cc2ccccc2)CC1,13.3
19,CC(=O)N1CCc2c(nc(N(C)C)nc2NCCCn2ccnc2C)C1,7.72
20,CC(O)Cc1cn(CC2CCN(C3CCSCC3)CC2)nn1 (stereo not given),-7.5
